Measured values as given in PubChem BioAssay (NCI).
The panel holds about 83,000 compounds, 20% with a hit somewhere; the sample as a whole holds those more often.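 Note: values are percent growth. 100 is the growth of untreated cells, values between 100 and 0 indicate rising inhibition; between -100 and 0 indicates cell death.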 Calls of active or inactive are those of the source. Rule for the calls: active = growth percent below 10; inactive = the rest.

Assays:
Assay in all cases: NCI-60 one-dose screen, 48 h (100 = growth as untreated, 0 = no growth, -100 = all killed)
[1] = system: SR leukemia; conditions: 10 µM unless noted
[2] = system: RPMI-8226 leukemia; conditions: 10 µM
[3] = system: OVCAR-8 ovarian; conditions: 10 µM unless noted
[4] = system: OVCAR-5 ovarian; conditions: 10 µM unless noted
[5] = system: SK-OV-3 ovarian; conditions: 10 µM
[6] = system: IGROV1 ovarian; conditions: 10 µM unless noted
[7] = system: OVCAR-3 ovarian; conditions: 10 µM unless noted
[8] = system: HS 578T breast; conditions: 10 µM unless noted
[9] = system: NCI/ADR-RES ovarian; conditions: 10 µM unless noted
[10] = system: T-47D breast; conditions: 10 µM
[11] = system: BT-549 breast; conditions: 10 µM unless noted
[12] = system: MDA-MB-435 melanoma; conditions: 10 µM unless noted
[13] = system: SW-620 colon; conditions: 10 µM unless noted
[14] = system: HCT-116 colon; conditions: 10 µM unless noted
[15] = system: HCC-2998 colon; conditions: 10 µM unless noted
[16] = system: KM12 colon; conditions: 10 µM unless noted
[17] = system: MCF7 breast; conditions: 10 µM unless noted

Measured: growth

Cc1ccc(-c2c3c(N)c4c(nc3nc3c2c(C)nn3-c2ccccc2)CCCC4)cc1
inactive: [2] 94.1% | [3] 98.1% | [4] 101% | [5] 99.9% | [6] 98.6% | [7] 116% | [8] 105% | [9] 106% | [10] 92.6% | [11] 109% | [12] 96.4% | [13] 97.1% | [14] 90.2% | [15] 107% | [16] 105%
active: [1] -4.06%

Clc1ccc2c(c1)C[C@H]1C[C@@H](c3cccs3)N2O1
inactive: [1] 82.4% | [2] 86.7% | [3] 99.9% | [4] 89.5% | [5] 98.9% | [6] 94.5% | [7] 114% | [9] 102% | [10] 97.1% | [11] 105% | [12] 95.9% | [13] 99.1% | [17] 105% | [14] 105% | [15] 99.8% | [16] 104%

O=C(N/N=C(\CS(=O)(=O)c1ccccc1)c1cc2ccccc2oc1=O)c1ccccc1
inactive: [1] 101% | [2] 112% | [3] 100% | [4] 101% | [6] 109% | [7] 111% | [8] 106% | [9] 107% | [10] 101% | [11] 104% | [12] 103% | [13] 105% | [17] 102% | [14] 112% | [15] 106% | [16] 108%

CCCCc1ccc(C(O)(CCN2CC3CCC(CC3)C2)c2ccccc2)cc1 (stereo not given)
inactive: [1] 68% | [2] 72.2% | [3] 104% | [4] 90.9% | [5] 91.2% | [6] 95.2% | [7] 91.9% | [9] 98.3% | [10] 73.8% | [11] 90.2% | [12] 98.2% | [13] 95.7% | [17] 95.7% | [14] 77% | [15] 90.1% | [16] 93.2%

COC(=O)c1c2c(c(C)[n+]([O-])c1C)C(=O)C=C(NCc1ccc(F)c(Cl)c1)C2=O
active: [1] -1.19% | [2] -32.7% | [3] -21.2% | [4] -91.8% | [6] -55.2% | [7] -41.4% | [8] -24.2% | [9] -18.6% | [10] -41.9% | [11] -96.9% | [12] -96.9% | [13] -29.6% | [17] -61.9% | [14] -48.6% | [15] -59.3% | [16] -16.5%
